In PubChem BioAssay (NCI):
About 79,000 compounds went through this panel and 15% of them were active in at least one assay; those are over-represented in the sample as a whole. A number with no mark means an inactive call. Activity calls are given as the source filed them. Rule as the data show it: active = growth inhibition above about 70%; inactive = the rest.

Assays:
[1] = NCI Yeast Anticancer Drug Screen. Data for the rad50 strain (AID 155);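 also: 0% = growth of vehicle-only cultures of the same strain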; details: S. cerevisiae rad50 strain growth inhibition, stronger effect = higher value
Method in brief: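 Vehicle-treated cultures provide the reference for the growth inhibition reported for compound-exposed, repair-deficient yeast.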

[2] = NCI Yeast Anticancer Drug Screen. Data for the mec2-1 strain (AID 157); details: S. cerevisiae mec2-1 strain, stronger effect = higher value
Method in brief: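 Yeast mec2-1 mutant treated with compound. Readout: growth inhibition vs vehicle controls.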

[3] = NCI Yeast Anticancer Drug Screen. Data for the sgs1 mgt1 strain (AID 161);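 also: 0% = growth of cultures given vehicle only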; details: S. cerevisiae sgs1 mgt1 strain, stronger effect = higher value
Method in brief: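 Genetically altered yeast, compound exposure, growth inhibition relative to vehicle.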

[4] = NCI Yeast Anticancer Drug Screen. Data for the cln2 rad14 strain (AID 165);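 also: 0% = growth equal to vehicle treated cultures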; details: S. cerevisiae cln2 rad14 strain, stronger effect = higher value
Method in brief: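 cln2 rad14 yeast strain; compound exposure; growth inhibition read vs vehicle controls.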

[5] = NCI Yeast Anticancer Drug Screen. Data for the bub3 strain (AID 167); details: S. cerevisiae bub3 mutant strain, stronger effect = higher value
Method in brief: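 Mutant yeast screening strain plus compound; vehicle-treated cultures serve as the 0% inhibition reference.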

[6] = NCI Yeast Anticancer Drug Screen. Data for the mlh1 rad18 strain (AID 175); details: S. cerevisiae mlh1 rad18 strain growth inhibition, stronger effect = higher value
Method in brief: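 Yeast w/ defined DNA-repair lesions; compound exposure; growth vs vehicle controls → % inhibition.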

[7] = at 5.0 µM (retest, dose inferred, filed as 0.5)
[8] = at 50.0 µM (retest, dose inferred, filed as 5.0)

| SMILES | growth inhibition [1, 7] [%] | growth inhibition [1, 8] | growth inhibition ([1]; at 50.0 µM) | growth inhibition [2, 7] [%] | growth inhibition [2, 8] | growth inhibition ([2]; at 50.0 µM) | growth inhibition [3, 7] [%] | growth inhibition [3, 8] | growth inhibition ([3]; at 50.0 µM) | growth inhibition [4, 7] [%] | growth inhibition [4, 8] | growth inhibition ([4]; at 50.0 µM) | growth inhibition [5, 7] [%] | growth inhibition [5, 8] | growth inhibition ([5]; at 50.0 µM) | growth inhibition [6, 7] [%] | growth inhibition [6, 8] | growth inhibition ([6]; at 50.0 µM) |
| --- | --- | --- | --- | --- | --- | --- | --- | --- | --- | --- | --- | --- | --- | --- | --- | --- | --- | --- |
| O=C(O)CC/C(=N\Nc1ccccc1)C(=O)O | 3 | 96% (active) | 97.2% (active) | -2 | 90% (active) | 98% (active) | -8 | 84% (active) | 97.4% (active) | 6 | 98% (active) | 97% (active) | 1 | 93% (active) | 97.3% (active) | 5 | 93% (active) | 97% (active) |
| COC(=O)c1ccc(C)cc1C1CN=NC12Cc1cc(C)ccc1C2=O (configuration not stated) | 10 | 50% | 5.35% | 8 | 44% | 19.6% | 5 | 67% | 68.6% | 6 | 44% | 37.2% | 6 | 73% (active) | 46.1% | 13 | 65% | 65% |
| O=C(O)C1(Cc2ccc3c(c2)CCC3)Cc2cc3c(cc2C1)CCC3 | 2 | 2% | 82.8% (active) | -7 | -7% | 86.1% (active) | -1 | -1% | 77.8% (active) | -1 | -1% | 82% (active) | -11 | -11% | 82.2% (active) | 14 | 14% | 80.1% (active) |
| O=C(Nc1ccc(C2=NCCN2)cc1)c1cc(C(=O)Nc2ccc(C3=NCCN3)cc2)cc(C(=O)Nc2ccc(C3=NCCN3)cc2)c1 | 37 | 96% (active) | 99% (active) | 5 | 94% (active) | 99% (active) | 16 | 95% (active) | 98.8% (active) | 13 | 62% | 90.1% (active) | 23 | 99% (active) | 98.8% (active) | 25 | 98% (active) | 99% (active) |
| O=C1NC(=S)S/C1=C\c1cc(Cl)ccc1O | 4 | -7% | 2.85% | -4 | -6% | 15.7% | -1 | 4% | 60.5% | -7 | -18% | -22.4% | -7 | -14% | -4.2% | -5 | -6% | 3.05% |
| O=c1c2ccccc2sc2c1c(N(CCO)CCO)cc1ccccc12 | 45 | 94% (active) | 97.5% (active) | 6 | 94% (active) | 95.8% (active) | 12 | 93% (active) | 97.9% (active) | -7 | 78% (active) | 96.2% (active) | -5 | 93% (active) | 96.8% (active) | 19 | 95% (active) | 97.6% (active) |
| CCOc1c(N=Nc2ccccc2OC)c(-c2ccccc2)nn1C(N)=S | 10 | 38% | 67% | 1 | 35% | 63% | 26 | 61% | 76.1% (active) | -8 | 20% | 44% | -1 | 29% | 26.8% | 2 | 39% | 53.4% |
| COc1ccccc1NC(=O)CSC(N)=O | 5 | 24% | 71% (active) | 4 | 42% | 61.8% | 3 | 24% | 92.5% (active) | 5 | 7% | 58% | 4 | 66% | 88.2% (active) | 2 | 21% | 74% (active) |
| CCOC(=O)C(=C=Cc1cccs1)C(=O)c1ccccc1 | 16 | 84% (active) | 87% (active) | -14 | 95% (active) | 90.5% (active) | 3 | 92% (active) | 90.8% (active) | -10 | 91% (active) | 90.7% (active) | -13 | 97% (active) | 89.8% (active) | -10 | 94% (active) | 83.9% (active) |
